# Laboratory results from PubChem BioAssay AID720582 (The Scripps Research Institute Molecular Screening Center, 2013).
# Hit rate of the full screen: of about 370,000 compounds, about 2,300 (0.62%) were called active.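 Rule for the calls: active = inhibition above a per-campaign cutoff equal to the mean of compounds falling between control-based bounds plus 3 SD (cut at about 20% in these data); inactive = the rest.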 Shown is part of a subset that was picked to be rich in actives.
# Target: Disintegrin and metalloproteinase domain-containing protein 10 (Homo sapiens) (UniProt O14672)
# Sequence (O14672 214-748 limits assumed): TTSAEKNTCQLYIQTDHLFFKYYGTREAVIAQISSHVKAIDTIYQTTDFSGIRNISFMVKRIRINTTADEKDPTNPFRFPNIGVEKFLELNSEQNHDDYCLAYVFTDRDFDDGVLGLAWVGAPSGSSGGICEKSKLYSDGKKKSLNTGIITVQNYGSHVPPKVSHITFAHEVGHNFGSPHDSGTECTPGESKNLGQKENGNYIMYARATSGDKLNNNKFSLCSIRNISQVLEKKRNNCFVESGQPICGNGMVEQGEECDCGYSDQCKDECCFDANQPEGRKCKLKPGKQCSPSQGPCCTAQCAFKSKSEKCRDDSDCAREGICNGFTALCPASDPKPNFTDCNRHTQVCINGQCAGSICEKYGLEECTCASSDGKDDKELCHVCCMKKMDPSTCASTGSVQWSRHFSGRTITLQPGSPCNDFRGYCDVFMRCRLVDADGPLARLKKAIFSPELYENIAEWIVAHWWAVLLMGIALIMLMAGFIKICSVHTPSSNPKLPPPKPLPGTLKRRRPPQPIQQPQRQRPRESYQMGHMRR
# Test: blockers of ADAM10 peptide cleavage – biochemical, QFRET, HTS, primary screen (AID 720582);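 note: 0% = DMSO wells while the 100% control is not disclosed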
# Details: recombinant ADAM10, EDANS/DABCYL FRET peptide cleavage, 3 h; at 7 µM; stronger effect = higher value
row,Compound,inhibition
1,CC(C)Oc1cc(F)ccc1-c1cc(C(=O)Nc2ccc(F)cc2)[nH]n1,5.58% (inactive)
2,COc1cc(/C=C/c2ccc(/C=C/c3cc(OC)c(OC)c(OC)c3)cc2)cc(OC)c1OC,-373% (inactive)
3,COC(=O)N(NC(=O)C(O)(C(C)C)C(C)C)c1ccccc1,-0.6% (inactive)
4,COC(=O)[C@]12C[C@H](CC(=O)NCc3cccs3)C(=O)N(CCc3ccc(OC)c(OC)c3)C1=C[C@H](C(C)C)O[C@@H]2C1CC1,-6.09% (inactive)
5,COCCCNC(=O)C[C@H]1C[C@@]2(C(=O)OC)C(=C[C@H](C(C)(C)C)O[C@@H]2C)N(Cc2ccc(Cl)cc2Cl)C1=O,8.61% (inactive)
6,O=C(NCc1ccccc1)c1onc(CSc2nc3ccccc3[nH]2)c1C(=O)NCc1ccccc1,23.5% (active)
7,Cc1ccc(NC(=O)c2cc(C)nn2-c2ccccc2)c(C)c1,1.23% (inactive)
8,O=C(CSc1nc2ccccc2s1)N=Nc1c(O)[nH]c2ccccc12,7.8% (inactive)
9,COC(=O)c1cccc(Cn2ccc3ccc(-c4ccc5ccn(C(=O)c6ccccc6C)c5c4)cc32)c1,-41.7% (inactive)
10,COc1ccc(C(=O)OCCN2CCN(C3CN(Cc4cn(Cc5ccccc5F)nn4)S(=O)(=O)C3)CC2)cc1OC (centres undefined),-2.27% (inactive)
11,COc1cccc(CC2(CO)CCCN(Cc3nc(-c4cccs4)oc3C)C2)c1 (centres undefined),0.04% (inactive)
12,CC(=O)Nc1ccc(OC[C@@H](O)CN2CCC(C(O)(c3ccccc3)c3ccccc3)CC2)cc1,4.68% (inactive)
13,c1ccc(C2CNCc3c2ccc2ccccc32)cc1 (centres undefined),-2.76% (inactive)
14,COc1cc(/C=C/C(=O)n2cnc3ccccc32)cc(OC)c1OC,-59.7% (inactive)
15,CC(C)(C)OC(=O)CNC(=O)c1[nH]cnc1C(=O)N[C@@H](Cc1ccccc1)C(=O)OCc1ccccc1,27% (active)
16,CCOC(=O)c1csc(NC(=O)C2CCCN(S(=O)(=O)c3ccc(Cl)s3)C2)n1 (centres undefined),10% (inactive)
17,COc1ccc([C@@H]2[C@@H]3C(=O)N(C(C)(C)C)C(=O)[C@@H]3[C@]3(Cc4ccccc4)C(=O)N(c4cccc(Br)c4)C(=O)N23)cc1,33.4% (active)
18,Cc1cccc(CCNS(=O)(=O)c2ccc(S(=O)(=O)NC3CCCC3)cc2)c1,27.1% (active)
19,O=C(CNC(=O)c1ccc(Cl)cc1Cl)NCC(=O)Nc1ccccc1N1CCOCC1,83.6% (active)
20,COC(=O)[C@]12C[C@H](CC(=O)NCCc3ccccc3OC)C(=O)N(Cc3ccco3)C1=C[C@H](C(C)C)O[C@@H]2C1CC1,-2.42% (inactive)
21,Cc1c(C=O)c2ccccc2n1CCOc1ccccc1,10.4% (inactive)
22,COc1ccc(OCCn2ccnc2C)cc1,3.1% (inactive)
23,COc1ccc(Cl)cc1NC(=O)COC(=O)C(CC(C)C)N1C(=O)C2CC=CCC2C1=O (centres undefined),28% (active)

row,Compound,inhibition
1,COc1cccc(C2CC(c3ccccc3)=NN2S(=O)(=O)c2ccccc2)c1OC (centres undefined),29.9% (active)
2,CN(C)c1ccc(NC(=O)NC2CCCCN(Cc3ccc(Cl)cc3)C2=O)cc1 (centres undefined),8.78% (inactive)
3,CC1(Cc2cccc(C#N)c2)C(=O)Nc2ccc(-c3cccc(C(F)(F)F)c3)cc21 (centres undefined),33.6% (active)
4,C=CCC[C@@H](Cc1ccc(F)cc1)C(=O)OC[C@H](Cc1c[nH]c2ccccc12)NC(=O)[C@@H](CC=C)CC(=O)N(CCO)Cc1ccccc1,41.8% (active)
5,CCCOc1ccc(F)cc1-c1cc(C(=O)NCc2ccc(F)cc2)[nH]n1,15.3% (inactive)
6,O=C(C(=O)N1CCC(CNS(=O)(=O)Cc2ccccc2)CC1)c1cc2ccccc2o1,0.44% (inactive)
7,Cc1cnc(C(=O)OCc2c(C)cc(C(C)(C)C)cc2C)cn1,21.7% (active)
8,CCOc1cc(/C=N/NC(=O)c2cc(-c3ccccc3)nc3ccccc23)ccc1O,22.1% (active)
9,Oc1c(Cl)cc(Cl)c(Cl)c1Cc1c(O)c(Cl)cc(Cl)c1Cl,36.2% (active)
10,CC[C@@H](CCC(=O)N(c1ccccc1)c1ccccc1)C1CC1,-6.31% (inactive)
11,COC(=O)[C@]12C[C@H](CC(=O)NCc3ccccc3)C(=O)N(CCc3ccc(OC)c(OC)c3)C1=C[C@H](C(C)(C)C)O[C@@H]2C,10.1% (inactive)
12,CSc1ccc(C=Nn2c(-c3ccc(F)cc3)n[nH]c2=S)cc1,-11.4% (inactive)
13,COc1cccc(N2CCN(CC(=O)N(C)Cc3ccc(F)cc3)CC2)c1,-2.14% (inactive)
14,C[C@H]1[C@H](NC(=O)c2cccc(N(C)C)c2)CC[C@@]23CCCN2C(=O)CCC[C@@H]13,-106% (inactive)
15,O=C(CSc1nnc(-c2ccccn2)n1-c1ccccc1)Nc1ccc2cn[nH]c2c1,1.78% (inactive)
16,COc1ccc(C2Nc3ccccc3C(=O)N2Cc2cccs2)cc1COc1c(C)cccc1C (centres undefined),-298% (inactive)
17,CCCCNC(=O)C[C@H]1C[C@@]2(C(=O)OC)C(=C[C@H](COCc3ccccc3)O[C@@H]2C)N(Cc2ccc(Cl)cc2Cl)C1=O,9.41% (inactive)
18,Cc1ccccc1CS(=O)(=O)Cc1ccc(C(=O)Nc2ccc(Cl)cc2)o1,-29% (inactive)
19,O=C(CSc1nc2c(c(=O)[nH]1)CCCC2)N1CCCCC1,3.78% (inactive)
20,C=CCn1c(N)cc(=O)nc1SCC(=O)Nc1cccc2ccccc12,-27% (inactive)
21,O=[N+]([O-])c1cccc(S(=O)(=O)N2CCCCCC2)c1,-4.84% (inactive)
22,Cn1c(Nc2ccccc2)cc(=O)n(C)c1=O,7.08% (inactive)
23,CCN1C(=O)[C@H]2[C@@H](c3ccc(C)cc3)N3C(=O)N(c4cccc(Br)c4)C(=O)[C@@]3(CC)[C@H]2C1=O,4.57% (inactive)

row,Compound,inhibition
1,CCOC(=O)[C@]12CCCC3=C1N(CCC3)C(=O)[C@@H](CC(=O)NCc1cccs1)C2,-1.3% (inactive)
2,Fc1ccc2nc(COCc3nc4ccc(F)cc4[nH]3)[nH]c2c1,2.8% (inactive)
3,N#Cc1cccc(C(=O)NCC2CCN(C(=O)C(=O)c3cc4ccccc4o3)CC2)c1,1.47% (inactive)
4,CC(C)c1ccc(S(=O)(=O)N2CCN(C(C)C(=O)NC3CCCC3)CC2)cc1 (centres undefined),-11.6% (inactive)
5,Cc1ccc(C2CCN(C(=S)Nc3cccc(Cl)c3)C2)cc1 (centres undefined),8.61% (inactive)
6,O=C(c1cccc(C(F)(F)F)c1)N1CC[C@H]2[C@H](CCCN2Cc2cc(F)cc(F)c2)C1,-2.92% (inactive)
7,COc1ccc(NC(=O)COC(=O)CNC(=O)C2CCCCC2)cc1,-0.81% (inactive)
8,O=C(COC(=O)CCc1nc2ccccc2c(=O)[nH]1)Nc1ccc(N2CCOCC2)cc1,0.32% (inactive)
9,Cc1ccccc1CN1CCCCC(NC(=O)c2cccc(C#N)c2)C1=O (centres undefined),-1.06% (inactive)
10,COC(=O)[C@@]12C[C@@H](CC(=O)NCCCCc3ccccc3)C(=O)N(CCc3ccc(OC)c(OC)c3)C1=CCC(C)(C)C2,20.4% (active)
11,Cc1ccc(NC(=O)COC(=O)CNC(=O)c2ccc(Cl)cc2Cl)cc1S(=O)(=O)N1CCOCC1,7.22% (inactive)
12,C[C@@H](NC(=O)c1nc[nH]c1C(=O)N1CCN(C(=O)OC(C)(C)C)CC1)c1ccccc1,-5.64% (inactive)
13,Cc1cc(C)cc(NC(=O)N2CCC(N(C)CCC(C)C)CC2)c1,3.06% (inactive)
14,COC(=O)CC1CCc2cc(C)cc(C(CC(C)C)NC(=O)[C@H](CC(C)C)NC(=O)OCc3ccccc3)c2O1 (some centres undefined),-2.1% (inactive)
15,C=CCn1c(SCC(N)=O)nnc1-c1ccccc1OC,-8.66% (inactive)
16,Cc1ccc(CC2(C)C(=O)Nc3ccc(OC(F)(F)F)cc32)cc1 (centres undefined),5.38% (inactive)
17,CCOc1ccc(Oc2c(Cl)cnn(-c3ccc(C)cc3)c2=O)cc1,0.21% (inactive)
18,C=CCC[C@H](Cc1ccc(F)cc1)C(=O)OC[C@@H](NC(=O)[C@@H](CC=C)CC(=O)N[C@H](CO)Cc1ccccc1)C(C)(C)C,8.16% (inactive)
19,COc1cccc(NC(=O)C2C(c3ccccc3)C2(Cl)Cl)c1 (centres undefined),19.8% (active)
20,COC(=O)[C@H](C(C)C)N1CCc2nnn(Cc3ccc(C)cc3)c2-c2ccccc2S1(=O)=O,5.83% (inactive)
21,CCNC(=O)CN(c1ccc(C)cc1)S(=O)(=O)c1ccc(SC)cc1,2.9% (inactive)
22,COc1ccc(C(=O)NNc2cc(C)nc(NNC(=O)c3ccc(OC)cc3)n2)cc1,-1.03% (inactive)
23,CCC(C(=O)OCC(=O)Nc1ccccc1-c1ccccc1)c1ccccc1 (centres undefined),20.3% (active)

row,Compound,inhibition
1,CNC(=O)C[C@H]1C(=O)N(c2ccc(OC)cc2)C[C@@H]1Cc1ccccc1,-1.73% (inactive)
2,COc1cccc(NC(=O)CN2CCN(c3nc(-c4cccc(OC)c4)cs3)CC2)c1,21.4% (active)
3,Cc1ccc(Cn2cc(COC(=O)N(C)Cc3ccccc3)nn2)cc1,-0.56% (inactive)
4,Cc1ccc(S(=O)(=O)N(C)CC(=O)NCCc2c[nH]c3ccccc23)cc1,-6.6% (inactive)
5,CC(C)(C)c1ccc(C(=O)Nc2cc(Cl)c(Br)cc2C(=O)O)cc1,19.8% (active)
6,FC(F)(F)c1cccc(NC(=S)OC2CCC23CCC(c2ccccc2)CC3)c1 (centres undefined),10.3% (inactive)
7,C[C@H]1CN(c2ccc(Br)cc2)C(=O)[C@@H]1CC(=O)Nc1ccc(Br)cc1,-2.69% (inactive)
8,COc1cccc(CC2(CO)CCCN(Cc3ccc(OC(F)F)cc3)C2)c1 (centres undefined),19.9% (active)
9,C=CCC[C@H](Cc1ccc(F)cc1)C(=O)OC[C@H](C)NC(=O)[C@H](CC=C)CC(=O)N(CCO)Cc1ccccc1,7.82% (inactive)
10,O=C(CSc1nnc(-c2cccc(Cl)c2)n1Cc1ccco1)Nc1ccc(OCc2ccccc2)cc1,7.99% (inactive)
11,COc1cc(NS(=O)(=O)c2ccc(NC(=S)NC(=O)c3ccccc3)cc2)nc(OC)n1,6.57% (inactive)
12,Oc1oc(-c2ccccc2Br)nc1/C=N/c1ccccn1,-33.4% (inactive)
13,O=C(CNCc1ccc(F)cc1)Nc1ccccc1-c1ccccc1,4.85% (inactive)
14,CCOC(=O)c1ccc(NC(=O)c2nc[nH]c2C(=O)N[C@@H](CCCCNC(=O)OC(C)(C)C)C(=O)OC(C)(C)C)cc1,-1.17% (inactive)
15,C=CC[C@H](CC(=O)N(CCO)Cc1ccccc1)C(=O)N[C@@H](COC(=O)[C@@H](CC=C)Cc1ccc(F)cc1)Cc1ccccc1,28% (active)
16,O=S1(=O)c2ccc(Br)cc2OC[C@H](Cc2ccccc2)N1Cc1cn(Cc2ccccc2)nn1,-9.49% (inactive)
17,C=CCN(Cc1ccc2c(c1)OCO2)C(C#CC1CC1)C(C)(C)C (centres undefined),-9.94% (inactive)
18,COc1ccc(Cl)cc1NC(=O)CN(C)C(=O)CNC(=O)C12CC3CC(CC(C3)C1)C2,0.24% (inactive)
19,C=C1C(C(C)C)N(C)C2=NC(c3ccccc3)CC(=O)N12 (centres undefined),-17.1% (inactive)
20,CCOc1ccc(Br)cc1S(=O)(=O)Nc1ccc(S(=O)(=O)Nc2cc(C)on2)cc1,-5.64% (inactive)
